Assay results taken from the supplement of paper PMC6555819.

The sequences below were run on PPARg:RXRa DBDmut IVT, anti-RXR (DBD mutation: RXRa K156A/R161A, NR concentration 270 nM, RXRa partner concentration 90 nM) (assay: PBM binding z-score (relative to random genomic background probes); higher = stronger binding; sequences stand for … in GC…GCGATTGACAGCGTAGAATGAAGG).
How it was run: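 Random background probes are the reference for binding z-scores. These scores derive from regression-normalized fluorescence on custom Agilent 4×180K protein-binding microarrays incubated 1 h with ligand-free nuclear receptor dimers. Binding was detected with antibodies against each partner (one per run).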
For CCTTACGGGTCACGAGGTTATAACACGACGAGCG, the PBM binding z-score was 3.55.
GGAACGAGTGCATTCGAGTTGATAGCATGGCGAT gave a PBM binding z-score of -0.308.
For TAGCCTCGGTCATGGGCCAGTATACCACGCGAAC, the PBM binding z-score was -0.58.
TCGAGTAGGTTAGGGGCATTGAGAATGGCGTCGA was tested, and the PBM binding z-score was 1.85.
CCTAGCTGGCCAGGGTCACTCAAGCATTTCGCTT was tested, and the PBM binding z-score was -0.189.
Work on CCAACTGGGGCATAAGGTTACCATAAGCCAGCCC yielded a PBM binding z-score of 4.69.
CTACCAAGGTGCACAAGGTCGTTGATTACTATTC gave a PBM binding z-score of 0.47.
Work on TCAGATAGGTAATACAGGTGAAAGTCGGCATCTA yielded a PBM binding z-score of 2.72.
For GGAACGAGGGCATTCGAGTTAATAGCATGGCGAT, the PBM binding z-score was 3.25.
CCTAGCAGGCCAATCTGAGTCACTCAAGGCTTGA showed a PBM binding z-score of 1.42.
Sequence CTACCATGGTGAACAAGGTCGTTGATTACTATTC has a PBM binding z-score of 0.666.
ATCTCTAGATAAAGATAGTTCAGTGAATGCAAAT showed a PBM binding z-score of -0.378.
In the case of TCTAGTTTGTCACGGAGGTCACACACGACGGGTA, the PBM binding z-score is reported as 1.88.
With CAAACTAGGTCACCGGAAGGTCAAAGTGCGCATG the PBM binding z-score was 8.63.
TCGAGTAGGTTAGTCGGCGCATTCAGCCAACATA showed a PBM binding z-score of 1.73.
CCTAGCAGGCCACTCTGGGTCACTCAAGGCTTGA gave a PBM binding z-score of 2.5.
TCATATAGGTAAATGCTATGTGAAAGTCCGATCT gave a PBM binding z-score of 3.59.
With AGTCAAAGTTCAGGACGAGGTAACGTCAAGCACG the PBM binding z-score was -0.313.
Work on TGTTAAAGTTCAAAGGTAACGTAAGTATCCACAC yielded a PBM binding z-score of 0.162.
Sequence AGAATGAGGTTATTAAGATCACGGAATTGCGGTC has a PBM binding z-score of 3.48.
CCTTACGGGTCACGGACAGGTTATAGCATTTGGA showed a PBM binding z-score of 3.87.
Sequence CTCGAAAGGTCGGTTGAGGTGAGTATTCGGATAA has a PBM binding z-score of 0.311.
In the case of ACAGACAGGTGATGCAGGTAACTCAGGCTATCAT, the PBM binding z-score is reported as 0.0988.
For CCATACGGGTCACTCCAGGTTATAGCATCGGAGT, the PBM binding z-score was 1.6.
Work on TAGCCTAGGTCAGATCGGGCCATTATACGCTATA yielded a PBM binding z-score of 0.579.
CCCTACGGGTCACTCCAGGTTATAGCATCGGAGT showed a PBM binding z-score of 0.284.
Work on CCTACTGGGCCAAGGACATTGATCAGTCAAAGCA yielded a PBM binding z-score of 3.42.
TCTTGTAGATCAAGAAGGTTAAGAAAGCCTGAGT was tested, and the PBM binding z-score was 1.65.
CCTTACGGGTCACGAGGTTATAGCACGACGAGCG showed a PBM binding z-score of 3.98.
CTACCAAGGTGAACAAGGCCGTTGATTACTATTC gave a PBM binding z-score of 2.3.
Sequence GCAGACAGGTGAAACGCGGGTAACTCAGGGTGGC has a PBM binding z-score of 1.2.
In the case of CCAGACAGGTGAGAAGGTATCTCAGCCTCGATTA, the PBM binding z-score is reported as 0.865.
CTACCAAGGTGAACAAGGTCGTGGATTACTATTC was tested, and the PBM binding z-score was 2.25.
In the case of CCTTACGGGTCACTCCAGGTTATAGAATCGGAGT, the PBM binding z-score is reported as 2.67.
Work on ATCTAAAGGTCGACGAGGTGAGTATACACCGTTT yielded a PBM binding z-score of 0.916.
For ATACCTAGGTGATCGTGAGGTCGTTGATACTAAC, the PBM binding z-score was 1.24.
In the case of TAGTCTAGGTCAGATCGGGCCAGTATACGCTATA, the PBM binding z-score is reported as 4.19.
Sequence AGTCAAAGTTCATCTAGGTAACGTACGATATGCT has a PBM binding z-score of 1.04.
CCGACTGGGGCAGAAAGGTTACCAGACCATCCGG was tested, and the PBM binding z-score was 1.28.
TCATATAGGTAAATGCTTGGTGAAAGTCCGATCT was tested, and the PBM binding z-score was 4.12.
